Measurements: PubChem BioAssay (NCATS)
Inconclusive results are not listed. A number with no mark means an inactive call. Active and inactive are the calls of the source. The call rests on the fitted dose curve; in most records, active means well fitted curve in the direction sought with a large enough effect; inconclusive means small, poorly fitted or top-dose-only effect, or another doubt; inactive means no such curve, though single readings can be large; an effect the other way counts as inactive or inconclusive.

experiment: Quantitative High-Throughput drug screen in 47 multiple myeloma cell lines against the NCATS MIPE library collection: JIM3_ECACC cell viability assay (AID 1918963; further: nearly all actives have a fitted effect of over 35% in size); details: JIM3 myeloma viability, CellTiter-Glo ATP, 48 h; series mostly up to 45.8 µM; viability, percent of control: at the top concentration
Procedure, shortened: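 We plated 500 myeloma cells per well, pinned in MIPE 4.0 compounds, and incubated for 48 hours at 37C. ATP was then quantified with CellTiter-Glo, with DMSO and media-only wells defining 100% and 0%.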
Potency means the concentration at half of the fitted maximal effect.

SMILES	viability, percent of control [%]	Potency
CCC(=O)OC1CCC2C3CCC4=CC(=O)CC[C@@]4(C)C3CC[C@]12C (some centres undefined)	81	–
C[C@@H]1CC[C@H]2[C@@H](C)C(=O)O[C@@H]3O[C@@]4(C)CC[C@H]1[C@]32OO4	–	1480 nM (active)
O=c1[nH]c2ccccc2n1C1CCN(Cc2ccc(-c3[nH]c4cc5ncnc5cc4nc3-c3ccccc3)cc2)CC1	–	5900 nM (active)
c1ccc2c(CN3CCNCC3)cccc2c1	101	–
CC(=O)O[C@@]12CO[C@H]1C[C@H](O)[C@@]1(C)C(=O)[C@H](O)C3=C(C)[C@@H](O)C[C@@](O)([C@@H](OC(=O)c4ccccc4)[C@@H]21)C3(C)C	–	1050 nM (active)
CC(=O)N(C)c1cccc(-c2ccnc3c(C(=O)c4cccs4)cnn23)c1	110	–
CN(C)NC(=O)CCC(=O)O	110	–
C[C@@]12OC(=O)[C@]1([C@@H](O)[C@@H]1C=CCCC1)NC(=O)[C@H]2CCCl	–	23.5 nM (active)
CSCC[C@@H](NC(=O)[C@@H](Cc1ccccc1)NC(=O)CNC(=O)CNC(=O)[C@@H](N)Cc1ccc(O)cc1)C(=O)O	122	–
O=C(Nc1ccncc1)C(=O)c1cn(Cc2ccc(Cl)cc2)c2ccccc12	–	14.8 nM (active)
C#C[C@]1(O)C=C[C@@H]2[C@@H]3CCC4=CC(=O)CC[C@@H]4[C@H]3CC[C@@]21CC	115	–
CC=C(C)C(=O)N[C@@H](c1ccccc1)[C@@H](O)C(=O)O[C@H]1C[C@@]2(O)[C@@H](OC(=O)c3ccccc3)[C@@H]3[C@]4(OC(C)=O)CO[C@@H]4C[C@H](O)[C@@]3(C)C(=O)[C@H](OC(C)=O)C(=C1C)C2(C)C	23.5	–

experiment: Quantitative High-Throughput drug screen in 47 multiple myeloma cell lines against the NCATS MIPE library collection: JIM1_ECACC cell viability assay (AID 1918964); details: JIM1 myeloma viability, CellTiter-Glo ATP luminescence, 48 h; series mostly up to 45.8 µM; viability (% of DMSO): at the top concentration
Procedure, shortened: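 Approved and investigational drugs from MIPE 4.0 were added by pin tool to 500 cells per well. After 48 hours at 37C, ATP-based CellTiter-Glo luminescence indicated remaining viability.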

SMILES	Potency	viability (% of DMSO) [%]
CC[C@@]1(O)C(=O)OCc2c1cc1n(c2=O)Cc2cc3ccccc3nc2-1	132 nM (active)	–
COc1ccc2c(c[n+](C)c3c4cc5c(cc4ccc23)OCO5)c1OC	4180 nM (active)	–
O=S(=O)(CC1CS1)c1ccc(Oc2ccccc2)cc1 (centres undefined)	–	145
C[C@@H]1[C@H](O)[C@@H](C)C=CC=CCCC=CC=CC=CC=C[C@H](O[C@H]2O[C@@H](C)[C@H](O)[C@@H](N)[C@@H]2O)CC2O[C@](O)(C[C@@H](O)[C@H](O)CC[C@@H](O)C[C@@H](O)C[C@@H](O)CC(=O)O[C@H]1C)C[C@H](O)[C@H]2C(=O)O	–	84.5
COc1ccc2c(c1)CN(C)CC2c1ccc(Cl)c(Cl)c1 (centres undefined)	7430 nM (active)	–
CCNC(=O)C[C@@H]1N=C(c2ccc(Cl)cc2)c2cc(OC)ccc2-n2c(C)nnc21	1660 nM (active)	–
Cc1c(C(=O)Nc2cccc(C(F)(F)F)c2)cc(-c2ccccc2)n1CCCN1CCOCC1	6620 nM (active)	–
CC(=CCCC1=CCC(C2=CC(=O)OC2O)OC1O)CCC1=C(C)CCCC1(C)C (centres undefined)	–	88.8
COc1ccc2c(c1)[C@]13CCCCC1C(C2)N(C)CC3 (some centres undefined)	–	94.4
O=c1[nH]c2ccccc2n1C1CCN(Cc2ccc(-c3[nH]c4cc5ncnc5cc4nc3-c3ccccc3)cc2)CC1	4690 nM (active)	–
C[C@]12COC(=O)C[C@@H]1CC[C@@H]1[C@H]2CC[C@@]2(C)[C@H]1CC[C@]2(C)O	–	91.7
c1ccc2c(CN3CCNCC3)cccc2c1	–	110
CN(C)NC(=O)CCC(=O)O	–	96
C[C@@]12OC(=O)[C@]1([C@@H](O)[C@@H]1C=CCCC1)NC(=O)[C@H]2CCCl	20.9 nM (active)	–
COc1cc([C@@H]2c3cc4c(cc3[C@@H](O)C3COC(=O)C32)OCO4)cc(OC)c1O (some centres undefined)	4.2 nM (active)	–
C[C@@H]1O[C@@H](O[C@@H]2C=C3CC[C@@H]4[C@@H](CC[C@]5(C)[C@H](c6ccc(=O)oc6)CC[C@@]45O)[C@@]3(C)CC2)[C@H](O)[C@H](O)[C@H]1O	13.2 nM (active)	–
O=C(Nc1ccncc1)C(=O)c1cn(Cc2ccc(Cl)cc2)c2ccccc12	16.6 nM (active)	–
